# Only a selection was taken, and hits are over-represented in it overall.
# Pf Dd2 inh = qHTS Primary assay for Inhibitors of Plasmodium falciparum Dd2 growth in vitro; P. falciparum Dd2 growth, SYBR Green, 72 h; Potency, µM (series often up to 28.9 µM), actives largely listed as inhibitors; actives 4.3% (n = 120,000); active = well fitted inhibition curve with a large enough effect; also: nearly all actives have a fitted effect of over 65% in size
#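 Readout: SYBR Green fluorescence, 485 nm excitation, 535 nm emission, after ~16 h lysis at 37C. Before that, Dd2-infected red cells (2.5% hematocrit) grew 72 h with compound, 29 uM top final concentration.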
# Hits are given with their value; i = inactive; [ ] = remark or other dose.
SMILES,Pf Dd2 inh
CCCN(CCC)CCCNC(=O)C1CCN(c2nc3ccc(CC)cc3s2)CC1,7.1µM
COc1cccc(CN2CCc3c(cc(C(=O)N4CCOCC4)n3C)C2)c1,i
CC(C)C1=NOC2(CCN(Cc3c[nH]c4ccccc34)CC2)C1,i
CC(C)(C)OC(=O)N1CCC(c2c(C(=O)NC3CCCCC3)cnn2-c2ccc(F)cc2F)CC1,i
COc1ccccc1-c1[nH]nc2ncc(C(=O)N3CCNC(=O)C3)nc12,i
CN1CCCC2(CCN(C(=O)CCCS(N)(=O)=O)C2)C1=O (stereo not given),i
O=C(c1csc(N2CCN(c3ccccc3)CC2)n1)N1CCCCCC1,i
COc1cc(F)ccc1-c1ccc2ncn(C3CC3)c(=O)c2n1,i
Cc1ccc(-c2nc3cnccn3c2NCCC(=O)N2CCCCC2)cc1,i
O=C(O)c1ccc(NCc2nc3c(n2Cc2ccccc2)C(=O)N(Cc2cccc(Cl)c2)CCN3)cc1,i
CO[C@H]1C(=O)N(C2CCN(Cc3ccc(C)s3)CC2)[C@H]1c1ccncc1,i
COc1ccc(N2C(=O)CSC23C(=O)N(Cc2ccc(C)cc2)c2ccccc23)cc1Cl (stereo not given),i
Cc1nn2c(c1-c1ccccc1Oc1ccccc1)N(Cc1cccc(C#N)c1)CCC2,i
CCOc1ccccc1CNC(=O)c1ccc(Cn2c(SCc3ccccc3)nc3cccnc32)cc1,11µM
Cc1nnc2n1CCC(NC(=O)c1ccc3c(c1)OCO3)CC2 (stereo not given),i
CN(C)c1ccc(CNC(=O)CCCN2C(=O)CCn3nc(-c4cccn4C)cc32)cc1,i
CC(C)CC(=O)N1CCCCCCNC(=O)[C@@H]2CCCC[C@@H]21,i
CC(=O)Nc1cccc(NC(=O)Cc2csc(COc3cccc(C)c3)n2)c1,i
COc1ccc(CCNC(=O)CCCn2c(=O)c3ccccc3n(CC(=O)Nc3cc(Cl)ccc3C)c2=O)cc1OC,i
CCC(=O)Oc1ccc(/C=C(\C#N)c2nc3ccccc3[nH]2)cc1OC,i
OC1(CN2CCN(c3cnccn3)CC2)CNCCOC1 (stereo not given),i
N#Cc1ccc(C(=O)N2CCCC2c2nc(CCOCC3CC3)no2)cc1 (stereo not given),i
O=C(NCc1ccccc1)C1(CCO)CC12CCOCC2 (stereo not given),i
CCn1ccc(C(=O)NCc2cccnc2N(C)CCc2ccccn2)n1,i
COc1ccc(C(=O)N2CCOC[C@H](Oc3ccc(C(F)(F)F)cc3)C2)cc1,i
SMILES,Pf Dd2 inh
O=C(CCc1conc1-c1ccccc1)NCc1ccccc1F,i
COc1cc(NC(=O)c2cnc(-c3ccc(C)cc3)nc2-c2ccncc2)cc(OC)c1,i
CN1CCCC2(C1)CN(C)c1ccc(C(=O)NCc3cccs3)cc12 (stereo not given),i
CC(C)C(=O)N1Cc2ccccc2CC2(CCCCN2Cc2ccccn2)C1 (stereo not given),12.6µM
COc1ccc(Cc2nc3nccc(-c4ccc(F)cc4OC)n3n2)cc1,i
CCCCn1cc(S(=O)(=O)c2ccc(C)cc2)c(=O)c2cc(F)c(N3CCCCC3)cc21,i
COc1ccccc1N1CCN(C(=O)C[C@@H]2CCNC[C@@H]2Cc2cc(-c3ccc(F)cc3)on2)CC1,11µM
CC(C)C(=O)N1CCCN(S(=O)(=O)c2ccccc2)CCC(=O)NCC1,i
Cc1ccccc1-c1noc(-c2ccc(NCC3CCCO3)c([N+](=O)[O-])c2)n1 (stereo not given),i
Cc1ccc(-c2nnc(Nc3ccc(O)cc3)c3ccccc23)cc1S(=O)(=O)N1CCOCC1,8.9µM
COc1ccc2c(CNCCc3cccs3)c(C(=O)O)n(Cc3ccc(F)cc3Cl)c2c1,i
CCOc1ccc(Br)cc1S(=O)(=O)Nc1cccc(-c2ccc(OC)nn2)c1,i
CCc1ccc(CNC(=O)c2ccc3c(c2)c(C)c(C)n3Cc2ccccc2)cc1,i
Cc1c(C(=O)N2CC[C@](C)(O)[C@@H](O)C2)[nH]c2c(F)cccc12,i
CNC(=O)c1cccc(-c2cnc(Nc3ccc(Cl)cn3)c3c2CCO3)c1,i
COc1cc(NC(=O)C2CCN(c3cnc4ccccc4n3)CC2)cc(OC)c1OC,i
CCc1ccc(S(=O)(=O)c2c(C(=O)c3ccc(C)c(C)c3)cnc3ccccc23)cc1,4µM
Cc1noc(C)c1-c1cc(-c2ccc(CN(C)C)cc2)cn2cncc12,2.8µM
Cc1ccsc1C(=O)N1CCC(n2cc(-c3nc(-c4ccccc4)no3)nn2)CC1,i
O=[S+]1([O-])NCC2(CCN(Cc3ccsc3)CC2)Nc2ccccc21,i
O=C1Nc2ccccc2CC12CCN2Cc1ccc(OC(F)(F)F)cc1 (stereo not given),i
Cc1ccc2nc(Cl)c3cc(C(=O)NC4CCCCCC4)sc3c2c1,i
CCOc1ccc(-c2nc(C3CC(=O)N(c4ccc(F)cc4)C3)no2)cc1OCC (stereo not given),i
COc1ccc(C2C=C(c3ccccc3)Nc3nc(NC(=O)c4cccc([N+](=O)[O-])c4)nn32)cc1 (stereo not given),8.9µM
CCc1ccccc1Nc1nn2c(=O)c3ccc(C(=O)NCc4cccs4)cc3nc2s1,14.1µM
SMILES,Pf Dd2 inh
Cc1ccc2c(c1)SCC(=O)N2CC(=O)N(C)Cc1ccoc1,i
COc1ccc(NC(=O)CN2C(=O)NC3(CCC(C(C)(C)C)CC3)C2=O)cc1 (stereo not given),i
CN1C(=O)c2ccccc2Sc2ccc(NC(=O)N3CCN(c4cccc(Cl)c4)CC3)cc21,13µM
C=Cc1ccc(Cn2c(C(=O)O)c(CNC3CCCCC3)c3ccc(OC)cc32)cc1,11µM
Cc1ccc(Nc2c(-c3cccnc3)nc3ccc(C)cn23)cc1,i
COc1cc(-c2onc(C)c2C(=O)NCCC(c2ccccc2)c2ccccc2)cc(OC)c1OC,11.2µM
CC(C)NC(=O)C[C@@H]1CCNC[C@@H]1Cc1cc(-c2ccc(C(C)(C)C)cc2)on1,7.1µM
COc1ccc(-c2noc(CC3CCN(C(=O)c4ccc(OC)nc4OC)CC3)n2)cc1,i
COc1ccccc1NC(=O)NC1CC(=O)N(Cc2cccc(F)c2)C1 (stereo not given),i
O=C([C@@H]1C[C@H](F)CN1S(=O)(=O)c1cccc(Cl)c1)N1CCCCC1,i
C[C@@H](NS(=O)(=O)c1ccc(Cl)cc1)c1onc(-c2cccnc2)c1C(=O)O,i
O=C1Nc2ccccc2CC12CCCN(Cc1ccncc1)C2 (stereo not given),i
O=C(c1cccc(Cl)c1)N1CC(CNc2cccnc2)C2(C1)CN(c1ccccc1)C2 (stereo not given),13µM
CC(C)c1ccc(CN2CCc3ncc(C(=O)Nc4ccccc4)n3CC2)cc1,12.6µM
CNc1nc(C(=O)N2CCC3(CC2)c2nc[nH]c2CCN3C)cs1,i
CC1=C(C(=O)Nc2ccccc2)C(c2ccc(C(=O)O)cc2)n2ncnc2N1 (stereo not given),i
CO[C@H]1C(=O)N(C2CCN(C(=O)c3cccc4[nH]ccc34)CC2)[C@H]1c1ccncc1,i
O=[S+]1([O-])NCC2(CCCN(Cc3ccc(F)cc3)C2)Nc2ccccc21 (stereo not given),i
COCCN1C(=O)c2cccn2CC1CNC(=O)c1[nH]nc2c1COc1ccccc1-2 (stereo not given),i
CN(Cc1ccccc1)C(=O)c1ccc(CSc2nc3cccnc3n2Cc2ccccc2)cc1,10µM
O=C(NCc1ccc(Cl)nc1)c1ccc2ccnn2c1,i
CCOC(=O)c1ccc(N2C(=O)c3n[nH]c(-c4cccs4)c3C2c2ccc(Cl)cc2Cl)cc1 (stereo not given),i
Cc1nc2cc(N3CCC(C(=O)NCCC4=CCCCC4)CC3)cnc2nc1C,i
CN1C(=O)CS(=O)(=O)C12CCN(C(=O)c1ccc(F)cc1)CC2,i
CCOc1ncccc1C(=O)NC(C)c1cnc(-c2ccncc2)nc1C (stereo not given),i
